In paper PMC4336329 (PLoS ONE, 2015):
Out of some 310,000 compounds screened, about 14,000 (4.5%) showed an effect of 50% or more. Effects have a minus sign here. The sample holds strong results, similar compounds and a random draw of the others, so the mix is not that of the screen.

molecular target: human ether-à-go-go-related gene (hERG) potassium channel (human, UniProt Q12809); test: primary screen, population patch clamp on CHO cells stably expressing hERG; higher = less effect of the substance
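Also: peak tail current of the secondary pulse compared with the same well before compound.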

Sequence of human ether-à-go-go-related gene (hERG) potassium channel (Q12809 whole entry, looked up): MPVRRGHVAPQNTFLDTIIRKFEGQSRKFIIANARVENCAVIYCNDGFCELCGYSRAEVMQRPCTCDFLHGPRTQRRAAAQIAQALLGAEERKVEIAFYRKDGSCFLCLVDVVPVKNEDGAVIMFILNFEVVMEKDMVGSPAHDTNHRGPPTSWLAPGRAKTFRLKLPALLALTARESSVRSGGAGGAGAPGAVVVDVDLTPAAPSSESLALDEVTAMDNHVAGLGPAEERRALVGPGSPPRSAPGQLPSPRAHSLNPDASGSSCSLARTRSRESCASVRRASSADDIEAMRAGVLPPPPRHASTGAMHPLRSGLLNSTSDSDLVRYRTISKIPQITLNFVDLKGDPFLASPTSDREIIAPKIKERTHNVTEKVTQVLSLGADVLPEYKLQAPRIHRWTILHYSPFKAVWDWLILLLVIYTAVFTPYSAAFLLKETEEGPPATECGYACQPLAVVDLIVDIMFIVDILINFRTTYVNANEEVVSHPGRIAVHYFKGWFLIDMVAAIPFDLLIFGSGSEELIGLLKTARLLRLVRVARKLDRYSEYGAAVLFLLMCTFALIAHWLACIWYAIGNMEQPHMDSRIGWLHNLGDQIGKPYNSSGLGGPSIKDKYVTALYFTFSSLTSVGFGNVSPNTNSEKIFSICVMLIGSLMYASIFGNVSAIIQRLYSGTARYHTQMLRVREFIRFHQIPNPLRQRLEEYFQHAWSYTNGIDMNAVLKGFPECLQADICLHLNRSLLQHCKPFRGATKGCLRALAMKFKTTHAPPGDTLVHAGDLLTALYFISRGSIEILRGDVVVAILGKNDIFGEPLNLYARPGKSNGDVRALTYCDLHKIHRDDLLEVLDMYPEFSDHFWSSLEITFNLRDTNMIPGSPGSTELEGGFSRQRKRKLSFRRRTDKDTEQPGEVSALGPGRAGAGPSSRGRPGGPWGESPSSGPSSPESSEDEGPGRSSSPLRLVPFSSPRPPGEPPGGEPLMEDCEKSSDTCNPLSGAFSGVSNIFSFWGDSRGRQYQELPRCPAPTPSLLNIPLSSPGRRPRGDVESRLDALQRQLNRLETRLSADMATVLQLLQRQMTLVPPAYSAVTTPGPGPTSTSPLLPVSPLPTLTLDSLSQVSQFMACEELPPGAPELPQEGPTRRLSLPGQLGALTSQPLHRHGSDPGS

Row | SMILES | hERG current change (%, negative = inhibition) at 10uM [%]
1 | Cc1cc(C)c2c(c1)/C(=N/NC(=O)c1cc(C)oc1C)CCC2 | 6.66
2 | CC(=O)n1cc([C@@H]2C=C(C(=O)O)O[C@H](OCc3ccc(CO)cc3)C2)c2ccccc21 | 0.587
3 | Cl.O=[N+]([O-])c1ccc(N2CCN(Cc3ccccc3)CC2)nc1 | -59
4 | CC(C)N(Cc1ccccc1)C(=O)CN1C(=O)COc2ccc(S(=O)(=O)NC3CCCC3)cc21 | -36.1
5 | CC(=O)Nc1ccc(S(=O)(=O)N2CCN(c3nc(NC4CCCC4)c4ccccc4n3)CC2)cc1 | -75.8
6 | CN(CC(=O)Nc1cccc(F)c1)C(=O)/C=C/c1ccc(Br)s1 | 13.2
7 | NC(=O)c1cc(N2C(=O)C=CC2=O)ccc1Cl | 1.79
8 | CC(=O)Nc1ccc(NC(=O)c2cc([N+](=O)[O-])cc([N+](=O)[O-])c2)cc1 | 22.5
9 | COCCn1c(C)cc(C(=O)CSc2ccc3ccccc3n2)c1C | -0.727
10 | Cc1occc1-c1nnc(SCC(=O)Nc2ccccc2)n1Cc1ccccc1 | -76.3
11 | CON=C1CCN(c2ncc(C(F)(F)F)cc2Cl)CC1 | -5.78
12 | Cc1nn(-c2ccccc2)c(C)c1C(=O)NCc1ccc(F)cc1 | -53.2
13 | Cc1ccccc1NC(=O)Cn1nnc2ccccc21 | -12
14 | O=C(CSc1nnc(Cc2ccccc2)o1)Nc1ccc2c(c1)OCO2 | 10.5
15 | COCCCn1cnc2c(c1=O)c1nc3ccccc3nc1n2-c1ccccc1 | -56.6
16 | O=C(NCCCc1ccncc1)C1CCC(=O)N(Cc2cccc(F)c2)C1 (centres unmarked) | -14.5
17 | COC(=O)c1ccc2c(c1)NC1=C(C(=O)CC(C)(C)C1)C(c1ccncc1)N2 (centres unmarked) | -4.48
18 | C=CCC(=O)NC1CC(C)(C)Cc2c1cnn2-c1ccccc1C (centres unmarked) | 4.35
19 | C=CCCC(=O)Nc1nc(C)c(-c2csc(Nc3ccc(Cl)cc3)n2)s1 | 14.9
20 | CCCN(CCC)CCCNc1ccc(C(=O)Nc2cccc(OC)c2)cc1[N+](=O)[O-].Cl | -76.3
21 | Brc1ccc(CSc2nnc(-c3ccccn3)n2Cc2ccco2)cc1 | -16.8
22 | CC(C)CN(C(=O)COC(=O)c1ccc([N+](=O)[O-])o1)C1CCS(=O)(=O)C1 (centres unmarked) | -31.8

Row | SMILES | hERG current change (%, negative = inhibition) at 10uM [%]
23 | CN(Cc1cccc(C(F)(F)F)c1)C(=O)C1CCC(=O)N(CC2CCCCC2)C1 (centres unmarked) | -6.77
24 | COCCNC(=O)c1cc2c(-c3ccccc3F)nn(C)c2s1 | -6.2
25 | CC(=O)n1cc([C@@H]2C=C(C(=O)N3CCOCC3)O[C@H](OCCCCO)C2)c2ccccc21 | -51.6
26 | Cc1ccc(C2=Nc3ccccc3N=C(c3ccc([N+](=O)[O-])cc3)C2)c(O)c1 | -3.53
27 | O=C(c1ccccc1)N1CCN(CC(O)COc2ccc(Br)cc2)CC1 (centres unmarked) | -64.9
28 | c1ccc(-n2nnc3cnccc32)cc1 | 12
29 | O=C(/C=C/Nc1ccc(S(=O)(=O)Nc2ncccn2)cc1)c1ccc2ccccc2c1 | 3.84
30 | Cc1ccc(-c2nc(C3CCCN(S(=O)(=O)c4ccc(C(F)(F)F)cc4)C3)no2)cc1 (centres unmarked) | 15
31 | CCCC(c1nnnn1Cc1ccc(OC)cc1)N1CCN(c2ccccc2OC)CC1 (centres unmarked) | -8.59
32 | c1ccc(CN2CCc3nc4ccccc4cc3C2)cc1 | -4.62
33 | COc1ccc(CCN2C(=O)c3ccccc3NC2c2cc(Cl)c(O)c(OC)c2)cc1 (centres unmarked) | -4.85
34 | Cc1cccc(N2CCN(Cc3nc(-c4cccc(Oc5ccccc5)c4)oc3C)CC2)n1 | 4.13
35 | COC(=O)CCCC(=O)NC1CC(C)(C)Cc2c1cnn2-c1ccc(C)cc1 (centres unmarked) | -24.7
36 | CCC[N+]1(CC#CC(O)(c2ccccc2)C2CCCCC2)CCCCC1.[Br-] (centres unmarked) | 12.1
37 | COc1ccc([C@H]2CC(=O)C=C(c3ccc(OC(F)(F)F)cc3)C2)cc1 | 5.59
38 | COc1ccc(CN(C)C(=O)COC(=O)c2c(-c3ccccc3Cl)noc2C)cc1 | -15.1
39 | CCOc1ccc(OCCCCNCCN)cc1.O=C(O)C(=O)O | 5.79
40 | Cc1ccc2oc(=O)cc(CN3CCC(C)CC3)c2c1 | 10.8
41 | CCOc1ccc(NC(=O)CN2CCCC2c2cccs2)cc1S(=O)(=O)N1CCCCC1 (centres unmarked) | -11.8
42 | CC(C)Cn1c(N)c(C(=O)COC(=O)CCc2nc3ccccc3s2)c(=O)n(C)c1=O | -69.3
43 | Brc1ccc(OCCCN2CCOCC2)cc1.O=C(O)C(=O)O | -28.1
44 | O=C(CSc1nnc(COc2ccc3c(c2)CCCC3)o1)Nc1ccc(F)cc1 | 10.2

Row | SMILES | hERG current change (%, negative = inhibition) at 10uM [%]
45 | Cc1cc(Cl)ccc1NC(=O)CN1C(=O)C(=O)N(C2CCCC2)C1=O | -5
46 | Cc1cc2cc(C#N)c(SCC(=O)Nc3nonc3C)nc2cc1C | -0.0959
47 | CC1CCCC(NC(=O)c2ccc(COc3ccccc3)o2)C1C (centres unmarked) | 0.0111
48 | Cl.N=c1sccn1CC(=O)Nc1ccc(S(N)(=O)=O)cc1 | 18.2
49 | COC(=O)CN1C(c2ccc(Cl)cc2)=Nc2ccc(Cl)cc2C1c1ccccc1 (centres unmarked) | -17.7
50 | COc1ccccc1NC(=O)c1oc2ccc(C)cc2c1C | 14.1
51 | O=C(NCc1cccnc1)c1cc(Sc2cccc(Cl)c2)nc2ccccc12 | -15.4
52 | CCn1c(CS(=O)Cc2ccc(Cl)cc2Cl)nnc1SCc1c(Cl)cccc1Cl (centres unmarked) | -6.78
53 | Fc1ccc(NC(=S)NC2CC3CCCC(C2)N3Cc2cccs2)cc1 (centres unmarked) | -59.5
54 | CCn1cc(C(=O)NCc2ccccc2)c(=O)c2cc(F)c(N3CCN(C(=O)c4ccco4)CC3)cc21 | -39.6
55 | COc1ccc(CNc2cc([N+](=O)[O-])ccc2OC)cc1 | -1.02
56 | O=C(Nc1ccccc1)C1CCCN(C(=O)c2ccc(Cl)cc2)C1 (centres unmarked) | -9.92
57 | CC1CCN(S(=O)(=O)c2ccc([N+](=O)[O-])cc2)CC1 | -3.23
58 | CNCc1ccccc1Sc1cccc2ccccc12.O=C(O)/C=C\C(=O)O | -45.4
59 | CCCC(=O)N1CCN(c2nc3ccc(Cl)cc3s2)CC1 | -70.2
60 | CCOc1cc(CN2CCN(CCc3ccccc3)C(CCO)C2)ccc1OC (centres unmarked) | -66.5
61 | C=C(C)c1cccc(C(C)(C)NC(=O)N2CCN(CC(N)=O)CC2)c1 | 11.3
62 | Cc1ccc(C(=O)NCCc2nc3ccccc3[nH]2)cc1[N+](=O)[O-] | -31.8
63 | CN1CCN(c2ccc(NC(=O)c3ccc4c(c3)OCO4)cc2)CC1 | -38.3
64 | Cc1nn(-c2ccc(F)cc2)c(C)c1CN1CCN(CCC(C)C)C(CCO)C1 (centres unmarked) | -36.3
65 | CC1CCN(CCCCOc2ccc(Br)cc2)CC1 | -69.4
66 | O=C(CC(c1ccccc1)c1cc(Br)ccc1O)NCCCN1CCOCC1 (centres unmarked) | -31.3

Row | SMILES | hERG current change (%, negative = inhibition) at 10uM [%]
67 | Cc1ccc2c(c1)c1nc3ccccc3nc1n2C | 21.3
68 | Cc1cccc(NS(=O)(=O)c2c(C(=O)N3CCCC3)c(C)n(C)c2C)c1 | 18.1
69 | COc1cc(CN2CCN(c3ccccc3F)CC2)cc(OC)c1O | -26.4
70 | Oc1ccccc1C1NN=C(c2ccccc2)S1 (centres unmarked) | -15
71 | O=C(c1ccccc1)c1cccn1CC(=O)N1CCN(C2CCCCC2)CC1 | -52.6
72 | CCNc1ccc(C2(O)C(=O)c3ccccc3C2=O)cc1 | 12.6
73 | CCCNCc1cc(OC)c(OCC(=O)NCCc2ccccc2)cc1Br | -38.1
74 | O=C(CN1C(=O)C2C3C=CC(C4CC34)C2C1=O)Oc1ccccc1 (centres unmarked) | 0.512
75 | CCOc1cc(-c2sc(Nc3ccc(CC)cc3)n[n+]2-c2ccccc2)ccc1OC.[Cl-] | -78.7
76 | O=C(Cc1ccc(Cl)cc1)Nc1ccccc1N1CCN(C(=O)c2ccccc2)CC1 | -72.1
77 | Nc1nonc1-n1nnc(C(=O)N/N=C/c2ccccc2)c1CSc1ccc(Cl)cc1 | -23.6
78 | Cc1ccccc1CN1CCC(CNC(=O)C2CCCN(c3ncnc4c3nc3n4CCCCC3)C2)CC1 (centres unmarked) | -7.3
79 | Clc1ccc(Cn2ncc3c(NCc4cccnc4)ncnc32)cc1 | -51.2
80 | CCCc1cc(=O)oc2cc(C)cc(OC(C)C(=O)NCc3ccccn3)c12 (centres unmarked) | -8.3
81 | COc1ccc(-n2cnnc2SCC(=O)Nc2cccc(S(=O)(=O)N3CCCCC3)c2)cc1 | -18.5
82 | COc1ccc(-n2ccnc2SCC(=O)NCc2ccc3c(c2)OCO3)cc1 | -7.81
83 | COc1ccc2c(c1)c(C(=O)N/N=C/c1ccc(O)c(O)c1)c(C)n2C | 9.18
84 | C=CCOc1ccccc1CN1CCC(C(=O)Nc2cccc(-c3ccn[nH]3)c2)CC1 | -33.9
85 | COc1ccc2nc(C)cc(N3CCN(c4ccccc4)CC3)c2c1 | -66.7
86 | CCN(CC)CCN(C(=O)c1cccc([N+](=O)[O-])c1)c1nc2ccc(OC)cc2s1.Cl | -39.1
